# Screening results: PubChem BioAssay, Broad Institute
# The list is not random: actives were taken first. Their share in the collection is about 6.8%.
# T cruzi growth-1: T. cruzi intracellular proliferation inhibitors, primary screen, cell-based, beta-gal Tulahuen parasites, NIH3T3 host, luminescence; AID 624255, 2012; T. cruzi beta-gal in NIH3T3, GalScreen luminescence, 90 h; 5.9% of 77,000 active; inhibition, % at 8.34 µM;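 active = mean inhibition above about 93%, with at least 55% of replicates each passing it, limit read from the data, passing the limit was not always enough; inconclusive = only one of those two conditions holds; inactive = neither condition holds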
# C diff growth: C. difficile growth inhibitors, primary screen, HTS. AID 1259249, 2017. growth activity, negative = inhibition, % at 16 µg/mL (by protocol). 0.25% of 86,000 active. Clostridium difficile clinical isolate growth, OD600, 24 h; stronger effect = lower value;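 active = mean growth activity at or below -80% and every replicate also at or below -80%; inconclusive = mean at or below -80% but some replicate above -80%; inactive = mean growth activity above -80%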
# Pf Dd2 growth: P. falciparum Dd2 growth inhibitors, primary screen, SYBR Green fluorescence, single dose replicates; 2.3% of 94,000 active; 72 h; stronger effect = lower value; activity change, % at 10 µM; AID 1159554, 2015; in the data active = activity change below about -80%; inconclusive = no clear call, values can overlap the other calls
# T cruzi growth-2: T. cruzi intracellular proliferation inhibitors, confirmation, cell-based, NIH3T3 host, beta-gal parasite, luminescence, cherry-pick. shares compounds with T cruzi growth-1. T. cruzi beta-gal in NIH3T3, GalScreen luminescence, 90 h. 72% of 5,600 active. inhibition, % at 8.35 µM;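 active = mean replicate inhibition above about 95% and at least 55% of replicates individually reaching it, limit read from the data; inconclusive = only one of the two criteria is met; inactive = neither criterion is met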
# T cruzi growth-3: inhibitors of intracellular T. cruzi replication, confirmation, NIH3T3 host cells, beta-gal parasites, cherry-pick, set 2; inhibition, % at 2.09 µM; shares compounds with T cruzi growth-1; 21% of 5,600 active; T. cruzi beta-gal in NIH3T3, GalScreen luminescence, 90 h;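 active = mean inhibition above about 95%, with at least 55% of replicates also reaching it, limit read from the data; inconclusive = meets just one of the two conditions; inactive = meets neither condition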
# NIH3T3 tox: cytotoxicity in mouse NIH/3T3 fibroblasts, confirmation, cytotoxicity control for T. cruzi proliferation inhibitor project, cell-based, cherry-pick, single point | shares compounds with T cruzi growth-1 | NIH/3T3 viability, CellTiter-Glo ATP luminescence, 90 h | cytotoxicity (signal decrease), % at 8.35 µM | 14% of 5,600 active | AID 651742, 2012;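 active = mean signal decrease across replicates above about 35% based on untreated-well scatter, with enough replicates individually passing, limit read from the data; inconclusive = no rule stated though some were filed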
# NIH3T3 tox 2: NIH/3T3 fibroblast cytotoxicity, confirmation, cytotoxicity control, cell-based, cherry-pick, single point, set 2. shares compounds with T cruzi growth-1. NIH/3T3 viability, CellTiter-Glo ATP luminescence, 90 h. inhibition, % at 24.9 µM. 56% of 5,600 active. AID 651744, 2012;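 active = mean loss of cell viability signal at or above a set limit, and enough replicates individually reaching it; inconclusive = meets only the mean limit or only the replicate share; inactive = meets neither condition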
# Hits are given with their value; . = inactive; ? = inconclusive; / = no result shown.
SMILES,T cruzi growth-1,C diff growth,Pf Dd2 growth,T cruzi growth-2,T cruzi growth-3,NIH3T3 tox,NIH3T3 tox 2
C[C@@H]1CN([C@H](C)CO)S(=O)(=O)c2ccc(C#CC3CCCC3)cc2O[C@H]1CN(C)Cc1cccnc1,97.1,.,-81.7,.,?,.,104.6
CN1c2ccc(-c3cccc(F)c3)cc2[C@@H]2[C@@H](CCN2C(=O)Cc2cccnc2)[C@H]1CO,.,.,.,/,/,/,/
C[C@@H]1CN([C@H](C)CO)C(=O)c2cc(NC(=O)C3CCCCC3)ccc2O[C@@H](C)CCCCO[C@H]1CN(C)C(=O)Nc1cccc2ccccc12,.,.,?,/,/,/,/
O=C(C[C@@H]1C=C[C@@H](NC(=O)C2CC2)[C@@H](CO)O1)Nc1ccccc1,.,.,.,/,/,/,/
Cc1ccc(S(=O)(=O)Nc2ccc3c(c2)C(=O)N([C@@H](C)CO)C[C@H](C)[C@@H](CN(C)C(=O)CCC(F)(F)F)OCCCC[C@H](C)O3)cc1,.,/,.,/,/,/,/
CO[C@H](CN(C)C(=O)C1CC1)[C@H](C)CN(C(=O)Nc1ccc(C(F)(F)F)cc1)[C@H](C)CO,111.4,/,.,.,.,.,25.1
C[C@@H]1CN([C@@H](C)CO)C(=O)c2cc(NC(=O)c3ccccc3)ccc2O[C@@H](C)CCCCO[C@H]1CN(C)Cc1ccncc1,101,.,.,109,.,.,.
COCC(=O)N1CC2(CCN(Cc3ccccc3)CC2)c2c(n(C)c3cc(OC)ccc23)[C@H]1CO,/,.,.,/,/,/,/
COc1ccccc1NC(=O)Nc1ccc2c(c1)OC[C@@H](C)N(Cc1ccccc1Cl)C[C@@H](C)[C@H](OC)CN(C)C2=O,127,/,-97,104,112,.,.
CCCNC(=O)C[C@H]1C[C@H]2c3cc(NC(=O)Nc4ccc(OC)cc4)ccc3O[C@H]2[C@H](CO)O1,.,.,.,/,/,/,/
O=C([C@H]1[C@H](CO)[C@H]2Cn3c(cccc3=O)[C@H]2N1C(=O)C1CCCC1)N1CCOCC1,/,.,.,/,/,/,/
C[C@H]1CN([C@@H](C)CO)C(=O)c2cccc(NC(=O)c3ccncc3)c2O[C@@H]1CN(C)Cc1ccc(-c2ccccc2)cc1,?,.,.,.,.,.,47.1
C[C@H](CO)N1C[C@H](C)[C@@H](CN(C)C(=O)Nc2ccccc2)Oc2ncc(C#CC3CCCCC3)cc2C1=O,103,.,.,106,.,.,30
C[C@H]1CN([C@@H](C)CO)S(=O)(=O)c2ccc(C#Cc3ccc(F)cc3)cc2O[C@@H]1CN(C)C(=O)NC1CCCCC1,.,.,.,/,/,/,/
O=C(NC1CCC1)[C@@H]1[C@@H](CO)[C@@H]2Cn3c(ccc(-c4ccncc4)c3=O)[C@@H]2N1CCc1ccccc1,/,.,.,/,/,/,/
CCCN(C)C[C@@H]1Oc2cc(C#Cc3cccc(F)c3)ccc2S(=O)(=O)N([C@H](C)CO)C[C@@H]1C,108.1,.,/,106.7,.,.,106.4
COc1ccc(S(=O)(=O)N(C)C[C@H]2OCCCC[C@@H](C)Oc3ccc(NS(=O)(=O)c4cccs4)cc3C(=O)N([C@H](C)CO)C[C@H]2C)cc1,110,.,.,113,.,.,.
O=C(C[C@@H]1C[C@@H]2c3cc(NC(=O)Nc4ccc(C(F)(F)F)cc4)ccc3O[C@@H]2[C@H](CO)O1)NC1CCCCC1,/,.,.,/,/,/,/
C[C@@H]1CCCCO[C@@H](CN(C)C(=O)Nc2ccc3c(c2)OCO3)[C@@H](C)CN([C@H](C)CO)C(=O)c2cc(NC(=O)Nc3ccc(F)cc3)ccc2O1,.,.,.,/,/,/,/
CC(C)NC(=O)Nc1cccc2c1O[C@@H](CN(C)Cc1ccc(C(=O)Nc3ccccc3N)cc1)[C@@H](C)CN([C@@H](C)CO)C2=O,/,.,.,/,/,/,/
C[C@@H]1CN([C@H](C)CO)S(=O)(=O)c2ccc(C3=CCCCC3)cc2O[C@H]1CN(C)C(=O)C1CCCCC1,108.8,.,.,104.6,.,.,104.6
